Screening data (PubChem BioAssay)
Hits are enriched below; roughly 3.4% of the tested compounds scored in any of these assays.
TEAD-YAP block: TEAD-YAP interaction inhibition; inhibition, % at 9.12 µM; HEK-TIYL cells, TEAD-Gal4/YAP UAS-luciferase luminescence; hit rate 1.4% among 640,000; in the data active = inhibition above about 32%
FBW7 act: human FBW7 E3 ligase activation, primary screen; Q969H0; normalized activity (activation), % at 26.1 µM; AlphaScreen FBW7–phospho-cyclin E peptide binding, activator screen; AID 1259310; hit rate 0.13% among 650,000; in the data active = normalized activity above about 1.9%;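 also: purified mutant Fbw7 with reduced substrate affinity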
Target sequence (Q969H0 whole entry, looked up): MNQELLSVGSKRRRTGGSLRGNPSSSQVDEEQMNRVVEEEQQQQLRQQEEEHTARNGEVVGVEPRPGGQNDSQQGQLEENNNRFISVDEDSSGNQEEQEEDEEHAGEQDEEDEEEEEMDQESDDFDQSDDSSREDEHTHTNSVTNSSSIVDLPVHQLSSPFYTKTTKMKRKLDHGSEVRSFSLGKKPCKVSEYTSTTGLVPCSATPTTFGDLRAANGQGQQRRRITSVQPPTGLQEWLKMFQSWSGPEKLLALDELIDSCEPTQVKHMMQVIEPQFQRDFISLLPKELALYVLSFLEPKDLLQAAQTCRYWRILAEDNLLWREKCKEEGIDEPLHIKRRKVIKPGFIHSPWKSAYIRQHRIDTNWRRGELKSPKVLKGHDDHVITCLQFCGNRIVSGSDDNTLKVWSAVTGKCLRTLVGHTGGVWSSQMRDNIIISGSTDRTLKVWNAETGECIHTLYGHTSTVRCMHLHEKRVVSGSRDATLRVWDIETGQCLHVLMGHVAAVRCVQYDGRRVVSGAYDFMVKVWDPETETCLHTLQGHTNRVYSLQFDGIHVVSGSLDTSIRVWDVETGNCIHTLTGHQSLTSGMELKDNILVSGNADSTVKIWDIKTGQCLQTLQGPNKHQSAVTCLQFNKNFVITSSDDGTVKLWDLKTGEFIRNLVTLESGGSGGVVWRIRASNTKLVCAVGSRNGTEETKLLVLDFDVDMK
GPR151 ag: activators of human GPR151 | PathHunter beta-arrestin GPR151 cells, luminescence | activation, % at 11.2 µM | hit rate 1% among 650,000 | AID 1508602; in the data active = activation above about 4.9%
MITF primary: inhibitors of human MITF | O75030 | AlphaScreen MITF homodimerization, bead proximity signal | inhibition, % at 2.6 µM | hit rate 0.91% among 650,000; in the data active = inhibition above about 50%
GPR151 conf act: human GPR151 activation, confirmation screen; shares compounds with GPR151 ag; GPR151 PathHunter beta-arrestin cells, luminescence, 90 min; % of EA-reagent control over plate median; activation, % at 11.2 µM; 6,700 tested, under 10 active; AID 1508609;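 active = mean percent activation across replicates above the confirmation screen cutoff of 4.91%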
GPR119 ag: GPR119 activation, counter-screen for GPR151 activators | hit rate 0.3% among 6,700 | GPR119 PathHunter beta-arrestin cells, luminescence, 90 min; 0 = compound-well median, 100 = enzyme-acceptor control | activation, % at 11.2 µM | shares compounds with GPR151 ag;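 active = mean percent activation in the counterscreen above 29.09%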;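 also: counterscreen on off-target GPR119 to flag nonselective hits from the GPR151 activator screen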
Each line names hits and unclear results; the compound was inactive in the other large screens (follow-up assays come after a bar, where shown).

Cc1n[nH]c(=S)n1/N=C/c1ccc(F)cc1	GPR151 ag 5.4 | GPR151 conf act inactive | GPR119 ag inactive
COc1cccc2cc(C(=O)c3ccc([N+](=O)[O-])cc3)oc12	GPR151 ag 7.3 | GPR151 conf act inactive | GPR119 ag inactive
O=C1CCN(S(=O)(=O)c2c(F)cc(F)c(Cl)c2F)CC1	none
Fc1cccc(CSc2nc(Nc3ccc4c(c3)OCO4)c3ccccc3n2)c1	GPR151 ag 5.0 | GPR151 conf act inactive | GPR119 ag inactive
Cc1nn(C)c(C)c1-c1cc(C(=O)NCCN2CCOCC2)ccn1	none
O=C(NCc1ccc(Cl)cc1)C1C2C=CC3(CN(Cc4ccccc4)C(=O)C13)O2 (stereo unspecified)	GPR151 ag 5.1 | GPR151 conf act inactive | GPR119 ag inactive
CCC(Sc1nc2ccccc2c(=O)n1CCc1ccc(OC)c(OC)c1)C(=O)N1CCOCC1 (stereo unspecified)	none
Cc1cccc(/C=c2\sc3nc4ccccc4n3c2=O)n1	none
NC(=O)c1ccccc1NC(=O)/C=C/c1ccccc1	GPR151 ag 7.7 | GPR151 conf act inactive | GPR119 ag inactive
Cc1c(C(=O)C(=O)NC(C)C)c2ccccc2n1C	GPR151 ag 6.3 | GPR151 conf act inactive | GPR119 ag inactive
CCCn1c2ccccc2c2nnc(SCC(N)=O)nc21	none
CSc1ccccc1C(=O)N1CCOc2ccc(CN3CCCCC3CO)cc2C1 (stereo unspecified)	none
Cc1cc(C)cc(NC(=O)Nc2nnc(N3CCCCC3)s2)c1	none
CN1CCCc2cc(CN3CCC4(CC3)CC4C(=O)Nc3ccc4c(c3)OCO4)ccc21 (stereo unspecified)	GPR151 ag 4.9 | GPR151 conf act inactive | GPR119 ag inactive
Cc1cc(OCCN2CC(C)CC(C)C2)ccc1[N+](=O)[O-] (stereo unspecified)	none
CC(=O)c1ccc(OCC(O)COc2ccc(C(C)=O)cc2)cc1	none
COc1ccccc1C(c1ccc(C)o1)c1ccc(C)o1	none
CCOc1cc(/C=C2/C(=O)NN(c3cccc(C)c3)C2=O)cc([N+](=O)[O-])c1O	GPR151 ag 6.0 | GPR151 conf act inactive | GPR119 ag inactive
CC(C)(C)NCCOCCOc1ccccc1I	none
CCCNc1nc(SC)nc2c1cnn2CCNC(=O)c1ccc(F)cc1	none
CCCN1C(=O)/C(=C/c2ccc(C)o2)SC1=S	none
CC(C)(C)OC(=O)N1CCN(c2nccc(-c3ccc(-c4ccc(Cl)cc4)s3)n2)CC1	GPR151 ag 5.3 (no result: TEAD-YAP block, FBW7 act, MITF primary) | GPR151 conf act inactive | GPR119 ag inactive
CC1CCCC(NCc2c(C(=O)O)n(Cc3ccccc3F)c3ccccc23)C1C (stereo unspecified)	GPR151 ag 13 | GPR151 conf act inactive | GPR119 ag inactive
CCN(CC)C(=O)c1ccc2c(=O)n(-c3ccc(F)cc3)c(=S)[nH]c2c1	GPR151 ag 5.0 | GPR151 conf act inactive | GPR119 ag inactive
O=C(NCc1ccccc1)NC1(C(=O)NCc2cccs2)CCCCC1	none
Cc1ccc(C(=O)N/N=C\C(Br)=C\c2ccccc2)cn1	GPR151 ag 5.8 | GPR151 conf act inactive | GPR119 ag inactive
N#C/C(=C\c1cccc(Cl)c1)C(=O)NCc1ccccc1	none
Cc1cc(-c2ccccc2)n(-c2cc(Nc3cccc(F)c3)ncn2)n1	none
CCOc1ccc(NC(=O)CNC(=O)c2nn(-c3ccc(OC)c(OC)c3)c(=O)c3ccccc23)cc1	none
Cc1cccc(C(=O)NC(=S)Nc2cccc(C(=O)O)c2)c1	none
FC(F)(F)c1cccc(CNc2cc(Nc3nccc4ccccc34)ncn2)c1	GPR151 ag 6.7 | GPR151 conf act inactive | GPR119 ag inactive
NC(=O)c1cc2cc(Br)ccc2oc1=Nc1ccc(F)cc1F	GPR151 ag 6.9 | GPR151 conf act inactive | GPR119 ag inactive
Cc1sc2ncnc(NCc3ccccc3)c2c1C	none
N#Cc1c(-c2cccc([N+](=O)[O-])c2)c(C#N)c(=O)n(N)c1N	none
CCOC(=O)N1CCC(NC(=O)c2ccc(N3CC4CC(C3)c3cccc(=O)n3C4)c(NC(=O)c3ccc(C(C)(C)C)cc3)c2)CC1 (stereo unspecified)	none
Cc1cccnc1C1(O)CCN(C(=O)c2ccco2)CC1	none
CC(=O)Nc1ccc(NC(=O)C2CC(=O)N(c3ccc(Br)cc3)C2)cc1 (stereo unspecified)	GPR151 ag 8.5 | GPR151 conf act inactive | GPR119 ag inactive
CCOC(=O)Cn1c(=NC(=O)c2cc(C)n(CC)n2)sc2cc(F)ccc21	none
CCC(=O)N1CCC[C@@H]2CN(C(=O)/C=C/c3cccs3)CC[C@H]21	GPR151 ag 5.6 | GPR151 conf act inactive | GPR119 ag inactive
COc1ccc(-c2noc(CC(=O)N(C)CCC#N)n2)cc1	none
CCCS(=O)(=O)c1c(S(=O)(=O)CCC)c2ccc(C(C)=O)cn2c1C(=O)c1ccc(OC)cc1	GPR151 ag 6.1 | GPR151 conf act inactive | GPR119 ag inactive
CCCCN1C(=O)C(O)=C(C(C)=O)C1c1ccc(OC)cc1OC (stereo unspecified)	GPR151 ag 5.2 | GPR151 conf act inactive | GPR119 ag inactive
O=C(NCc1ccco1)c1ccc2c(c1)nc(SCc1ccncc1)n1c3ccccc3nc21	none
Cc1cc(C)c(OCC(=O)Nc2ccc(I)cc2)c(C)c1	none
COc1ccc(-c2ncc(C(=O)NCCN(C(C)C)C(C)C)s2)cn1	none
O=[N+]([O-])c1ccccc1S(=O)(=O)NCc1ccco1	GPR151 ag 7.1 | GPR151 conf act inactive | GPR119 ag inactive
COC(=O)C1=C(C)N(C)C(=O)NC1c1ccc(Br)cc1 (stereo unspecified)	GPR151 ag 5.2 | GPR151 conf act inactive | GPR119 ag inactive
Cc1ccc(S(=O)(=O)N2CCN(Cc3cccc4ccccc34)CC2)cc1	none
CCOc1ccc(N2CC(NS(=O)(=O)c3ccc4ccccc4c3)CC2=O)cc1 (stereo unspecified)	none
COC(=O)C(Cc1cc(Cl)ccc1Cl)SC#N (stereo unspecified)	GPR151 ag 9.7 | GPR151 conf act inactive | GPR119 ag inactive
O=C(CCCOc1ccccc1)Nc1ccc(S(=O)(=O)N2CCCCCC2)cc1	none
CC(C)N1CCN(Cc2cc3ccccc3o2)CC1CCO (stereo unspecified)	none
O=C1CCCN1CCCNc1nc(-c2csc3ccccc23)nc2c1ncn2-c1ccccc1	GPR151 ag 5.8 | GPR151 conf act inactive | GPR119 ag inactive
COc1ccc(O)c(C2NC(C)(C(=O)O)C3C(=O)N(c4ccccc4OC)C(=O)C23)c1 (stereo unspecified)	GPR151 ag 5.1 | GPR151 conf act inactive | GPR119 ag inactive
CCN(CC)C(=O)C1CCCN(c2nc(NC3CC3)c3ncn(C4CCCCC4)c3n2)C1 (stereo unspecified)	none
CCCCC[C@H](O)/C=C/[C@H]1C=CC(=O)[C@@H]1CCCCCCC(=O)OCC	GPR151 ag 4.9 (no result: TEAD-YAP block, FBW7 act) | GPR151 conf act inactive | GPR119 ag inactive
Cc1c(Cl)cccc1N(CC(=O)Nc1ccc(F)c(Cl)c1)S(C)(=O)=O	GPR151 ag 5.5 | GPR151 conf act inactive | GPR119 ag inactive
COc1cc2c(cc1OC)CN(CCC(c1ccccc1)c1ccccc1)CC2	none
COC(=O)c1ccc2c(c1)C(=O)/C(=C/c1cc(OC)c(OC)c(OC)c1)O2	none
